Screening data as filed in PubChem BioAssay.
Hits are enriched below; roughly 3.4% of the tested compounds scored in any of these assays.
TEAD-YAP inh – TEAD-YAP interaction inhibition. HEK-TIYL cells, TEAD-Gal4/YAP UAS-luciferase luminescence. AID 1259422. 1.4% of 640,000 active. inhibition, % at 9.12 µM; in the data active = inhibition above about 32%;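 also: 0% = median of test compound wells and 100% = reference inhibitor wells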
MITF inh – blocks human microphthalmia-associated transcription factor; AlphaScreen MITF homodimerization, bead proximity signal; inhibition, % at 2.6 µM; 0.91% of 650,000 active; AID 1259374; in the data active = inhibition above about 50%;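 also: 0% = vehicle wells with protein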
FBW7 activator – activators of human E3 ligase FBW7. Q969H0. AlphaScreen FBW7–phospho-cyclin E peptide binding, activator screen. normalized activity (activation), % at 26.1 µM. 0.13% of 650,000 active; in the data active = normalized activity above about 1.9%;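 also: purified mutant Fbw7 with reduced substrate affinity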
GPR151 activ – activators of human GPR151; AID 1508602; Q8TDV0; PathHunter beta-arrestin GPR151 cells, luminescence; activation, % at 11.2 µM; 1% of 650,000 active; in the data active = activation above about 4.9%;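 also: 0% = median of compound wells and 100% = cells with positive control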
Target sequence (Q8TDV0 whole entry, looked up): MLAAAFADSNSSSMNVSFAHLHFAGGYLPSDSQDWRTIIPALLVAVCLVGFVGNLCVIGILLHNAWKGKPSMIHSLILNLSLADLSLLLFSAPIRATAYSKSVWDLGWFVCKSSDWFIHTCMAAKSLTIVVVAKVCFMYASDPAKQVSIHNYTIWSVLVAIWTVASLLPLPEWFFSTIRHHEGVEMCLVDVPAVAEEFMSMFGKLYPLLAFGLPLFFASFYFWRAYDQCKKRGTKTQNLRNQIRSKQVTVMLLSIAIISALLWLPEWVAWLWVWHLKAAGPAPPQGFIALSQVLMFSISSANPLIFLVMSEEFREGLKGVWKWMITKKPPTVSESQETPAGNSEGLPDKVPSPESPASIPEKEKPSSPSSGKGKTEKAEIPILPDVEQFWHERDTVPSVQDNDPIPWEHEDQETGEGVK
GPR151 conf act – human GPR151 activation, confirmation screen; shares compounds with GPR151 activ; GPR151 PathHunter beta-arrestin cells, luminescence, 90 min; % of EA-reagent control over plate median; activation, % at 11.2 µM; 6,700 tested, under 10 active; AID 1508609;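 active = mean percent activation across replicates above the confirmation screen cutoff of 4.91%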
GPR119 counter – activates human GPR119 in a GPR151 counter-screen; 0.3% of 6,700 active; GPR119 PathHunter beta-arrestin cells, luminescence, 90 min; 0 = compound-well median, 100 = enzyme-acceptor control; activation, % at 11.2 µM; AID 1508611; shares compounds with GPR151 activ;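 active = mean percent activation in the counterscreen above 29.09%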;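 also: counterscreen on off-target GPR119 to flag nonselective hits from the GPR151 activator screen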
The depositor's hits bear a star; . = no result given; ! = repeats disagree.

SMILES	TEAD-YAP inh	MITF inh	FBW7 activator	GPR151 activ	GPR151 conf act	GPR119 counter
CCc1cc(=O)oc2cc(OC(=O)c3ccco3)ccc12	8	-7	0	6.8*	0	-3
CCn1c2ccccc2n2c(=O)n(CC(=O)NCC3COc4ccccc4O3)nc12 (stereo not given)	13	-5	1	7.5*	2	7
Cc1ccc(Cn2c(CN3CCC(C)CC3)nc3c2c(=O)n(C)c(=O)n3C)cc1	-7	-1	0	2	.	.
CCOc1ccc(Br)cc1C(=O)N/N=C/c1ccc([N+](=O)[O-])cc1	0	2	0	7.3*	1	-4
COc1ccccc1C1CN(CCNC(=O)CNC(C)=O)Cc2ccccc2O1 (stereo not given)	-2	-14	0	3	.	.
COc1cc(C=C(C#N)C#N)c([N+](=O)[O-])cc1OCc1ccccc1	-6	13	0	-4	.	.
COc1ccc(CN2CCN(Cc3ccccn3)CC2)cc1	-3	43	0	1	.	.
CCC1(C2CCN(Cc3ccoc3)CC2)NC(=O)N(CCc2ccc(OC)cc2)C1=O (stereo not given)	3	-17	0	14*	0	7
CSc1ccc(S(=O)(=O)Nc2ccccc2C(=O)NCCc2ccccc2)cc1	-9	13	1	0	.	.
Cc1ccc(-c2nnc(N)s2)cc1	-8	-14	0	-2	.	.
O=C(NCCCN1CCCC1)c1cnn2c(C(F)(F)F)cc(-c3ccccc3)nc12	-12	-7	0	2	.	.
Cc1ccc(C(=O)N/N=C\C(Br)=C\c2ccccc2)cn1	-19	-4	0	5.8*	0	-1
Cn1ccnc1SCCNC(=O)CC1C(=O)NCCN1CC1CCCCC1 (stereo not given)	10	15	0	7.6*	0	6
CC(C)(C)c1ccc(OCCN2C(=O)C(=O)c3ccccc32)cc1	11	20	0	5.4*	0	10
NC(=O)NC1NC(=O)NC1=O (stereo not given)	-8	8	1	5.7*!	0	11
Cc1[nH]nc2c1C(c1cccc(OCc3ccc(Cl)cc3Cl)c1)C(C#N)=C(N)O2 (stereo not given)	-42	26	1	-2	.	.
Cc1cccc(N(CC(=O)N2CCN(c3ccccc3)CC2)S(=O)(=O)c2ccccc2)c1	8	11	0	5.8*	1	-3
CCc1ccc(-c2nc(=S)[nH][nH]2)cc1	-21	-1	0	7.6*	1	6
COC(=O)c1c(NC(=O)/C=C\C(=O)O)sc(C)c1C	-1	21	0	14*	-1	3
CC12CNCC(C)(CN(Cc3ccccc3)C1)C2=O	6	1	0	-1	.	.
O=C(/C=C/c1ccccc1)c1c(O)c2ccccc2[nH]c1=O	4	5	0	1	.	.
CCN(CC)c1ccc(/C=N/NC(=O)c2ccc(O)cc2O)cc1	74*	5	0	6.0*	-1	-2
O=c1[nH]c(=S)c2c(n1-c1ccccc1)CCC2	6	5	0	5.9*	1	9
CCOC(=O)C(=Cc1ccc(O)cc1)C(=O)OCC	10	12	0	0	.	.
c1ccc(Cc2nc(NCC3COc4ccccc4O3)c3c4c(sc3n2)CCCC4)cc1 (stereo not given)	-6	9	0	1	.	.
SMILES	TEAD-YAP inh	MITF inh	FBW7 activator	GPR151 activ	GPR151 conf act	GPR119 counter
N=C1C(c2nc3ccccc3[nH]2)=C(O)CN1CCc1ccccc1	-20	4	0	5.3*	0	-3
Cc1ccc(C)n1CCN1CCN(S(=O)(=O)c2ccccc2)CC1	5	-34	0	5.1*	0	-3
CC(=O)Nc1ccc2c(c1)nc(CN1CCN(C(C)=O)CC1)n2C	-5	-24	0	-1	.	.
COc1ccc(OC)c(/C=C\c2onc(C)c2[N+](=O)[O-])c1	2	-17	0	8.9*	0	-8
Cc1ccc(-n2c(=S)sc3c(=O)n(-c4ccc(F)cc4)c(SCC#N)nc32)c(C)c1	2	-11	0	6.3*	1	7
O=[N+]([O-])C1=CC=C2C(=NC3(CCCCC3)N2O)C1=NCCc1ccccn1	5	2	0	3	.	.
O=C(Nc1noc2ccccc12)c1ccco1	-21	17	0	-5	.	.
O=CN/N=C/c1cc(Br)ccc1O	4	1	-1	1	.	.
